# Measurements taken from PubChem BioAssay AID1259310 (The Scripps Research Institute Molecular Screening Center, 2017).
# The campaign covered roughly 650,000 compounds. About 850 (0.13%) were called active. The sample holds actives, similar compounds and a random draw of the others, so the mix is not that of the screen. Unmarked numbers belong to inactive results. No stated cut-off is given here; in the data, active means normalized activity above about 1.9%; inactive means the rest.
# Molecular target: F-box/WD repeat-containing protein 7 (Homo sapiens) (UniProt Q969H0)
# Sequence (Q969H0 whole entry, looked up): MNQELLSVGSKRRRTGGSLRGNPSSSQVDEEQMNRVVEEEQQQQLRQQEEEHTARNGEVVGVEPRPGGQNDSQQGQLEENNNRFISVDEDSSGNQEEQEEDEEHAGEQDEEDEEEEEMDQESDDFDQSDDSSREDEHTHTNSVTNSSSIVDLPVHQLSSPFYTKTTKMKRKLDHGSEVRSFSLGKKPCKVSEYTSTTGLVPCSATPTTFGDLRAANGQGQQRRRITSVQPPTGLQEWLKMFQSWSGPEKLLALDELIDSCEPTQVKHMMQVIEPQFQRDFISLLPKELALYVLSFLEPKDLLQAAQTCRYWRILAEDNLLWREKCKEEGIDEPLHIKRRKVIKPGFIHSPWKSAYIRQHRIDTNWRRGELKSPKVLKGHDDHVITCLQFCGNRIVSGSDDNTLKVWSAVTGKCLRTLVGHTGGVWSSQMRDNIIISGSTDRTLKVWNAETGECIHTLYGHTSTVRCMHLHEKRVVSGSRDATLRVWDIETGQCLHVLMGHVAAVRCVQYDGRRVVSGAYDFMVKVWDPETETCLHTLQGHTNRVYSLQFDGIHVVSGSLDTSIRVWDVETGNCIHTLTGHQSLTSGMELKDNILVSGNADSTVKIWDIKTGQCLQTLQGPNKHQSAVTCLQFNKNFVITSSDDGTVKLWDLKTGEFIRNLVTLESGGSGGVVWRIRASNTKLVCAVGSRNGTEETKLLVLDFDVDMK
# Test: FBW7 E3 ligase activators, primary screen, biochemical, AlphaScreen, human (AID 1259310);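 further: purified mutant Fbw7 with reduced substrate affinity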
# Details: AlphaScreen FBW7–phospho-cyclin E peptide binding, activator screen; at 26.1 µM; active compounds read high
row,SMILES,normalized activity (activation)
1,COc1cc(Nc2nc(-c3c(C)noc3C)nc3c2ncn3-c2ccccc2)cc(OC)c1OC,14.2% (active)
2,COC(=O)c1c(OCc2ccncc2)cc(=O)n2c1CCN(CCCSC)CC2,0%
3,CC(C)NCCOCCOc1cccc(Br)c1,0.35%
4,Cc1ccccc1CNC(=O)c1ccccc1I,0.92%
5,CC(C)OCCCNC(=O)Nc1cccc(Cl)c1,0.02%
6,O=C(CSc1ncc(-c2ccccc2)[nH]1)Nc1ccc(Br)cc1,-0.02%
7,Cc1c(C(=O)N2CCCC2)sc2ncn(CC(=O)N3CCCC3)c(=O)c12,0.33%
8,O=c1[nH]c(N2CCOCC2)nc2c1CN(Cc1ccccc1Cl)CC2,-0.04%
9,COc1ccc(N2CCN(C(CNC(=O)C(C)C)c3ccco3)CC2)cc1 (centres undefined),0%
10,CN(C)c1ccc(C(c2nnnn2C(C)(C)C)N2CCN(Cc3ccccc3)CC2)cc1 (centres undefined),1.85% (active)
11,Cc1cc(NCCN2CCCCCC2)n2c(nc3ccccc32)c1C#N,2.12% (active)
12,COCc1cc(C)nc(OCC(=O)c2ccccc2)c1C#N,0.04%
13,COc1cccc(C(=O)N2CCc3ccccc32)c1,0.05%
14,CCC(c1nnnn1CCC(C)C)N1CCN(c2ccccc2)CC1 (centres undefined),0.24%
15,CN1CCN(c2nc3c(c(=O)n(C)c(=O)n3C)n2CC(=O)c2ccc(Br)cc2)CC1,0.05%
16,O=c1[nH]c(C2COc3ccc(F)cc3C2)nc2ccc(-c3cn[nH]c3)cc12 (centres undefined),-0.05%
17,NC(=O)c1ccccc1NC(=S)NC(=O)/C=C/c1cccc([N+](=O)[O-])c1,0.01%
18,COc1ccc(C2Nc3cccc4cccc(c34)N2)c(OC)c1OC,0.39%
19,C#CCN(C)C(=O)c1c(C(F)(F)F)nc2c(OC)cccn12,1.94% (active)
20,O=C(CN(c1ccccc1)S(=O)(=O)c1ccccc1[N+](=O)[O-])Nc1ccc(F)cc1,0.71%
21,Cc1ccc(CN2CCN(CC(=O)NCc3ccccn3)C2=O)cc1,-0.27%
22,Cc1cc(=O)oc2cc(OCC(=O)N/N=C/c3ccc4c(c3)OCO4)ccc12,-0.03%
23,O=C(NCCc1cccnc1)c1ccc2c(c1)CC(c1nc3ccc(-c4cn[nH]c4)cc3c(=O)[nH]1)CO2 (centres undefined),3.03% (active)
24,CC(C)N(Cc1ccccc1)C(=O)c1cc2c(=O)n3ccccc3nc2n1C,0.69%

row,SMILES,normalized activity (activation)
1,Cc1cc(C(=O)NCc2nnc3n2CCN(Cc2ccccc2)CC3)c(C)o1,-0.06%
2,Cc1cc(S(=O)(=O)Nc2ccc(Br)cc2)c(C)c(S(=O)(=O)c2ccc(Cl)cc2)c1,0.11%
3,CC1CC(C)CN(CCS(=O)(=O)c2ccc(Oc3ccc(S(=O)(=O)CCN4CC(C)CC(C)C4)cc3)cc2)C1 (centres undefined),-0.1%
4,CC[N+](C)(CC)CCNC(=O)c1c(O)c2ccccc2[nH]c1=O,0.07%
5,CSCCNC(=O)CCc1nnc(C2(c3ccc(Cl)cc3)CCC2)o1,0.03%
6,CC1(C)N=C(SCC(=O)Nc2ccc(Br)cc2)C(c2ccccc2)=N1,2.4% (active)
7,CCC(C)(C(=O)Nc1ccc2c(c1)OCCO2)N(Cc1ccco1)C(=O)c1ccccc1O (centres undefined),-0.01%
8,Cc1ccc(Oc2ccc(N(C)C(=O)Nc3ccc(Cl)cc3)cc2)nn1,0.86%
9,COC(=O)CNC(=O)CNS(=O)(=O)c1ccccc1[N+](=O)[O-],0.14%
10,CCOc1cc(OCC)cc(C(=O)Nc2cc3nn(-c4ccc(OC)cc4)nc3cc2C)c1,-0.15%
11,CCCC(c1nnnn1C(C)(C)C)N1CCN(Cc2ccccc2)CC1 (centres undefined),0.01%
12,O=C1C2C3c4ccccc4C(c4ccccc43)C2C(=O)N1CCCCO (centres undefined),0.04%
13,COc1cc(C2CC(=O)NC3=C2C(=O)CC(C)(C)C3)cc([N+](=O)[O-])c1O (centres undefined),-0.34%
14,CC[N+](C)(CC)CCNC(=O)c1c(O)c2c([nH]c1=O)CCCC2,2.05% (active)
15,COc1ccccc1NC(=O)c1c(C)nc(SCC(=O)c2ccccc2)c(C#N)c1-c1ccc(C)o1,-0.03%
16,COc1ccc(C2=NN(c3ccccc3)C(c3ccc(F)cc3)C2)cc1 (centres undefined),0.58%
17,CC(=O)c1cccc(-c2nc3ncnc(NCCOc4ccccc4)c3[nH]2)c1,0.01%
18,COC(=O)COc1ccc(S(=O)(=O)N2CCN(c3cc(Cl)ccc3C)CC2)cc1,-0.32%
19,O=S(=O)(NC1CCCCC1Sc1ncn[nH]1)c1ccc(Cl)cc1 (centres undefined),0%
20,CCN(CC)c1ccc2nnc(CCC(=O)Nc3ccc(C(=O)OC)cc3)n2n1,0.06%
21,O=C(O)COc1ccc(C2Nc3ccccc3S(=O)(=O)N2Cc2ccccc2)cc1 (centres undefined),-0.1%
22,Cc1c(NC(=O)c2ccc(Br)cc2)cccc1-c1nc2ccccc2o1,0.17%
23,CCCCSc1ncnc2c1c(-c1ccccc1)cn2-c1ccc(OC)cc1,-0.03%
24,CCOC(=O)C1=C(C)N=c2s/c(=C\c3ccc(OCc4ccc([N+](=O)[O-])cc4)c(OC)c3)c(=O)n2C1c1ccc2c(c1)OCO2 (centres undefined),0.04%

row,SMILES,normalized activity (activation)
1,Oc1ccccc1-c1nc(-c2cccc(C(F)(F)F)c2)c(-c2ccccc2)[nH]1,0.23%
2,Oc1ccccc1-c1nc(CI)no1,0.03%
3,COc1ccc(/C=N/Nc2nc3nonc3nc2Nc2cccc(C)c2)cc1OC,-0.17%
4,Cc1ccc2nc(SCC(=O)Nc3ccccc3C(N)=O)[nH]c2c1,0.11%
5,CCn1c(=N)n(CC(=O)c2cccc(OC)c2)c2ccccc21,2.64% (active)
6,O=C(CSC1=NS(=O)(=O)c2ccccc21)Nc1ccc(Br)cc1,-0.05%
7,Cc1ncn(-c2ccc(Nc3cc(-c4cnn(C(C)C)c4-c4ccc(F)cc4)ccn3)cc2)n1,0.79%
8,CCC1(C)OC(=O)N(C)C1=O (centres undefined),2.13% (active)
9,CN(C)C(=O)CN(C)C(=O)c1c(C(F)(F)F)nc2ccccn12,0.23%
10,O=C(c1cnsc1)N1CCCC(c2ncncc2-c2ccncc2)C1 (centres undefined),0.35%
11,CCN1C(=O)c2cccc3c(NC(=O)C4CCCN4S(=O)(=O)c4ccc(OC)cc4)ccc1c23 (centres undefined),-0.03%
12,CCOC(=O)CSc1nc2ccsc2c(=O)n1CCc1ccc(OC)c(OC)c1,0.46%
13,Nc1nnc(-c2ccc(Cn3c(-c4cncs4)nc4ccccc43)cc2)s1,0.1%
14,CCSC1=NSC2=NC(=O)/C(=C\c3ccc(OC)cc3)C(=N)N12,0.04%
15,C[C@@H](c1ccccc1)n1c(=O)[nH]c2ncc(-c3ccc(C(=O)N4CCN(C)CC4)cc3)nc21,-0.33%
16,CCC(c1nnnn1C1CCCC1)N1CCN(C(=O)c2ccco2)CC1 (centres undefined),-0.16%
17,O=[N+]([O-])c1ccc(S(=O)(=O)NCCc2ccccc2)cc1,0.18%
18,O=C(Cc1cccs1)NCCS(=O)(=O)N1CCN(c2ccccn2)CC1,0.01%
19,COc1ccc(OC)c(NS(=O)(=O)c2ccc(NC(=O)COc3ccccc3)cc2)c1,-0.06%
20,COc1cccc(NC(=O)Nc2cc(OC)cc(OC)c2)c1,-0.06%
21,COc1cc(Nc2nc(-c3c(C)noc3C)nc3c2ncn3C2CCCCC2)cc(OC)c1OC,-0.17%
22,CC1CCCN(S(=O)(=O)c2ccc3c(c2)OCC(=O)N3)C1 (centres undefined),0.17%
23,Cc1cccc(C)c1NC(=O)C(=O)NCCCO,0.01%
24,CC(=O)N(C)c1nc(-c2cccc(N(C)C)c2)ccc1C(=O)NC1CCCCC1,1.86% (active)

row,SMILES,normalized activity (activation)
1,NC(=O)CN(c1ccccc1)S(=O)(=O)c1ccccc1[N+](=O)[O-],-0.14%
2,Cc1ccc(-c2nnc3ccc(SCC(N)=O)nn23)cc1,0.47%
3,CCOc1ccc(-n2nc(C(=O)Nc3ccccc3C(F)(F)F)c3ccccc3c2=O)cc1,-0.03%
4,Cc1ccc(C(C)C)c(OCC(=O)Oc2ccc3c(c2)oc(=O)c2ccccc23)c1,-0.05%
5,C=CCOC(=O)C1=C(C)Nc2c(c(=O)n(C)c(=O)n2C)C1c1ccc2c(c1)OCO2 (centres undefined),0.09%
6,O=C(Nc1ccccc1[N+](=O)[O-])c1cc(S(=O)(=O)Nc2cccc(F)c2)ccc1Cl,-0.02%
7,Cc1cccc2sc(NC(=O)c3ccc(S(=O)(=O)N4CC(C)CC(C)C4)cc3)nc12 (centres undefined),0.22%
8,COc1ccc2c(c1)c(=O)c1ccccc1n2CC(=O)Nc1ccc(F)cc1,0%
9,Cc1cc(C)nc(/N=C(\N)N2CCOCC2)n1,0.35%
10,COCCNC(=O)/C(C#N)=C/c1ccc(N2CCOCC2)cc1,0.46%
11,COc1cc(OC)c(C2Nc3cccc4cccc(c34)N2)cc1OC,1.96% (active)
12,CN(C)CCN(C)c1nc(C2COc3ccc(C(N)=O)cc3C2)nc2ccc(-c3cn[nH]c3)cc12 (centres undefined),1.23%
13,CCSCCOC(=O)C1=C(C)NC2=C(C(=O)CC(c3ccccc3)C2)C1c1ccccc1 (centres undefined),0.61%
14,Cc1sc2ncn3c(SCC(=O)N4CCc5ccccc54)nnc3c2c1C,-0.09%
15,CC(C)NCC(=O)N(c1ccccc1)N1CCOCC1,0.19%
16,CC(=O)Nc1ccc(Nc2nc(Nc3ccc(-n4ccnc4)cc3)nc3c2ncn3-c2ccsc2)cc1,-0.15%
17,Cc1nc2c(C(=O)N3CCCC3)cnn2c(C)c1Cc1ccccc1Cl,-0.09%
18,Cc1ccc2c(c1)N(CC(=O)NC1CC1)C(=O)CO2,-0.26%
19,COc1ccc(NC(=S)C(=O)Nc2ccccc2)cc1,0.08%
20,CCC(c1nnnn1CCC(C)C)N1CCN(C(=O)c2ccco2)CC1 (centres undefined),2.16% (active)
21,CCOC(=O)/C(C#N)=C/c1ccc(N2CCCCC2)cc1,1.85% (active)
22,CCN(Cc1ccccc1)C(=O)c1cc2c(=O)n3cccc(C)c3nc2n1C,3.93% (active)
